This is part of a sample that, as a whole, favours compounds with a hit. Of some 83,000 tested, about 20% had one in any assay.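 Interpretation: 100, growth as untreated; towards 0, rising growth inhibition; 0, no net growth; 0 to -100, cell death. Compounds scoring below 10 were considered active.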 Calls of active or inactive are those of the source.

One experiment has as its system MALME-3M melanoma. Briefly: NCI-60 one-dose screen, 48 h (100 = growth as untreated, 0 = no growth, -100 = all killed). To be noted: 10 µM unless noted.
Take `O=C(O)c1ccc2cccnc2c1O`: the growth is -7.97% (active). Same read-out and setting: then `CC[C@@H](c1ccc(O)c(O)c1)[C@@H](CC)c1ccc(O)c(O)c1`, with 39.2% (inactive); and `Cc1ccc(NC(=O)c2sc3nc4c(cc3c2N)C(=O)CCC4)cc1`, with 89.1% (inactive). The same measure, in the same setting: then `CCOC(=O)/C=C1/SC(=Nc2ccc(C#N)cc2)N(Cc2ccco2)C1=O`, with 47.6% (inactive); and `COP(=O)(OC)C(c1ccc(O)cc1)(c1ccc(O)cc1)c1ccc(O)cc1`, with 127% (inactive); and `COc1ccccc1-n1c(-c2ccc(O)cc2C)cn2c3c(=O)[nH]c(=O)n(C)c3nc12`, with 97.6% (inactive).

For a further experiment, the system named is MDA-MB-231 breast. Described as above. To be noted: 10 µM unless noted.
As to `COc1ccc2ncccc2c1Cc1c(OC)ccc2ncccc12`, the growth was 71.1% (inactive). Still for that read-out and setting: then `COc1cc(C2CC(C3C(=O)N(C)C(=O)N(C)C3=O)=NN2c2cc(Cl)cc(Cl)c2)cc(OC)c1OC` (stereo not drawn), with 103% (inactive); and `Cc1sc2nc(NCc3ccccc3)[nH]c(=O)c2c1C`, with 59.8% (inactive). Same read-out and setting: then `Cc1cc2c(cc1C)[n+](Cc1ccc3ccccc3n1)cn2Cc1ccc2ccccc2n1`, with -7.81% (active). Still for that read-out and setting: then `COc1cc(/C=C2\CN(S(=O)(=O)c3ccc(C)cc3)C/C(=C\c3cc(CN4CCOCC4)c(O)c(OC)c3)C2=O)cc(CN2CCOCC2)c1O`, with 5.67% (active). In the case of `O=C1NCCc2c1noc2-c1ccccc1`, the growth is 122% (inactive). On the same count and under the same terms, then `C[C@]12CCC(=O)C=C1CC[C@H]1[C@@H]3C[C@@H](O)[C@](O)(C(=O)CO)[C@@]3(C)C[C@H](O)[C@@]12F`, with 102% (inactive).

As to `C/C(=C\CCc1ccsc1)CC/C=C(\C)CCCN1CCSCC1`, the growth was 85.9% (inactive). Take `COC(=O)Nc1ccc2ccc3c(NC(=O)OC)ccc4ccc1c2c43` (tested in a mixture with another compound): the growth is 54.1% (inactive). Same read-out and setting: then `O=C(Nc1nc2c(C(F)(F)F)cccc2s1)c1cc(Cl)ccc1O`, with -13.2% (active); and `COc1cc(C2=NN(C=O)C(c3cccc(Nc4ccnc5cc(Cl)ccc45)c3)C2)cc(OC)c1OC` (stereo not drawn), with 76.5% (inactive).

With `COc1cccc(-c2nc(-c3ccc(N)cc3)co2)c1`, the growth is 88.1% (inactive). Same read-out and setting: then `C[C@@H]1[C@H]2[C@H](C=C3[C@@H]4CC[C@H]5Cc6nc7c(nc6C[C@]5(C)[C@H]4C[C@@H](O)[C@@]32C)C[C@@H]2CC[C@H]3C4=C[C@@H]5O[C@@]6(CC[C@](C)(CO)O6)[C@@H](C)[C@@]5(O)[C@@]4(C)[C@H](O)C[C@@H]3[C@@]2(C)C7)O[C@]12CCC(C)(C)O2`, with -0.32% (active); and `O=C(CNC(=O)c1cccc2ccccc12)Nc1ccccc1Oc1cccc(O)c1`, with 48.9% [5 µM] (inactive). `CCN(CC)CCNCC(=O)Oc1ccc(/C=C/C(=O)CC(=O)/C=C/c2ccc(OC(=O)CNCCN(CC)CC)c(OC)c2)cc1OC`: the growth is 14% (inactive). On the same count and under the same terms, then `COc1ccc(-c2cc(-c3nnc(SCC(=O)Nc4ccc(C(C)=O)cc4)n3-c3ccccc3)c3ccccc3n2)cc1OC`, with 105% (inactive); and `COc1ccc2c(c1)[n+](=O)c(C(=O)/C=C/c1cc(OC)c(OC)c(OC)c1)c(C)n2[O-]`, with 67.9% (inactive); and `COc1ccc(-c2nc3sc4c(c3c(=O)[nH]2)CCCCCC4)cc1`, with 52.6% (inactive). On the same count and under the same terms, then `CC(=O)Nc1c(Cl)cc2c(c1Cl)Cc1cc([N+](=O)[O-])ccc1-2`, with 97.5% (inactive); and `CCN(CC)CCCCCCCNc1c2ccc(Cl)cc2nc2ccc(OC)cc12`, with -30% (active). As to `COc1cc(/C=C/c2cc(/C=C/c3ccc(O)c(OC)c3)n(C(=O)c3ccc(Cl)cc3)n2)ccc1O`, the growth is 31.8% (inactive). Still for that read-out and setting: then `Cc1n(Cc2ccc3ccccc3c2)c2ccccc2[n+]1Cc1ccc2ccccc2c1`, with -83.6% (active); and `CCn1cnc(C[C@H](NC(=O)[C@H](CCCCNC(=O)Nc2cc(C(F)(F)F)cc(C(F)(F)F)c2)NC(=O)Nc2cc(C(F)(F)F)cc(C(F)(F)F)c2)C(=O)OC)c1`, with -100% [100 µM] (active). Take `O=C(Nc1cccc(-n2cc(-c3ccncc3)c(-c3cc(O)cc(Cl)c3)n2)c1)Nc1ccc(Cl)c(Cl)c1`: the growth was -38.1% (active). Same read-out and setting: then `Oc1ccc(/C=N/Nc2nc3ccccc3s2)c(O)c1`, with 41.9% (inactive); and `Cc1csc(C#Cc2cncc(O)c2)n1`, with 107% (inactive); and `COc1cc(/C=C/C(=O)CC(=O)/C=C/c2ccc(OC(=O)CCNC34CC5CC(CC(C5)C3)C4)c(OC)c2)ccc1OC(=O)CCNC12CC3CC(CC(C3)C1)C2`, with 52.4% (inactive).
